# Out of some 310,000 compounds screened, about 2,200 (0.71%) showed an effect of 50% or more. The effect is printed as a negative number. The entries come from a sample that favours strong results as a whole.
# Target: human ether-à-go-go-related gene (hERG) potassium channel (human, UniProt Q12809)
# Assay: primary screen, population patch clamp on CHO cells stably expressing hERG; higher = less effect of the substance
# human ether-à-go-go-related gene (hERG) potassium channel, sequence (Q12809 whole entry, looked up): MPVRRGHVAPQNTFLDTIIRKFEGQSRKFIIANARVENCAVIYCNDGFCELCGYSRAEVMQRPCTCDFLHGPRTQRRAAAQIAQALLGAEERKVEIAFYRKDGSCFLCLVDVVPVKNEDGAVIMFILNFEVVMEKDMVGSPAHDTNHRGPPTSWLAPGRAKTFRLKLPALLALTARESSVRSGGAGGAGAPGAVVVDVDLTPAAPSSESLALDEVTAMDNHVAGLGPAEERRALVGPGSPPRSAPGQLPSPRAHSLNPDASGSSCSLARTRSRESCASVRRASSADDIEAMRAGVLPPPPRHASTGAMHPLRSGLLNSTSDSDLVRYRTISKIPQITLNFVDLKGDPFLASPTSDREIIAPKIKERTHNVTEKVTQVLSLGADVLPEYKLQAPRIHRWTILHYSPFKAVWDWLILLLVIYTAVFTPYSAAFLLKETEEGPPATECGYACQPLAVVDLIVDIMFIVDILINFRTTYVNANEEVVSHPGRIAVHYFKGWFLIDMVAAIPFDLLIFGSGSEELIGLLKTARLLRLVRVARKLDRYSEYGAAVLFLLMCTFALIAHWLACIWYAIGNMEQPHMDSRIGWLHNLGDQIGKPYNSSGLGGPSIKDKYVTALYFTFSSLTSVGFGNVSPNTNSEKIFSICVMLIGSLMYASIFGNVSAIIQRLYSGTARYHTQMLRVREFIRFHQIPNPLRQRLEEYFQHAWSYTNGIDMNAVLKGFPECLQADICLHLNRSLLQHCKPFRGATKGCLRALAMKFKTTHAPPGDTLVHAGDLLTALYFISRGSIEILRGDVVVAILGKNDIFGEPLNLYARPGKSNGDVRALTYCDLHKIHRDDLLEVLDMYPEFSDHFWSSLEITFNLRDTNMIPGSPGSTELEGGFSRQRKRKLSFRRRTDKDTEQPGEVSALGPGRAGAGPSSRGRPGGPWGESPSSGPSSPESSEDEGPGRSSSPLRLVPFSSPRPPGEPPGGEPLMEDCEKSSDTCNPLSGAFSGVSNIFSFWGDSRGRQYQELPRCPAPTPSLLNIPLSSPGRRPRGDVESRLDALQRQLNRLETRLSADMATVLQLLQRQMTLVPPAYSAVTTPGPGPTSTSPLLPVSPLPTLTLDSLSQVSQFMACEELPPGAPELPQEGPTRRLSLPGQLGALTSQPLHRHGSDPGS
row,SMILES,"hERG current change (%, negative = inhibition) at 1uM [%]"
1,O=C(CN1C(=O)/C(=C2\SC(=S)N(CCS(=O)(=O)O)C2=O)c2ccccc21)Nc1cccc(Br)c1,-52.8
2,COc1ccc(/C=C/CN2CCC(n3nccc3NC(=O)C3CC3)CC2)cc1,-59.6
3,COc1ccccc1N1CCN(Cc2ccc(Br)cc2)CC1.O=C(O)C(=O)O,-6.63
4,COc1ccc(C(=O)Nc2nc3ccccc3[nH]2)cc1,20.6
5,COCCCn1c(=N)c(C(N)=S)cc2c(=O)n3cccc(C)c3nc21,-70.3
6,C/C(=N\NC(=O)CN1CCN(S(=O)(=O)c2ccc(C)cc2)CC1)c1ccncc1,-77.6
7,O=C(c1ccc2c(=O)n(Cc3ccc(Cl)cc3)c(=S)[nH]c2c1)N1CCCC1,17
8,CCCCn1c(N)c(N(C)C(=O)c2ccc(Br)o2)c(=O)[nH]c1=O,7.35
9,CC(C)(C)c1ccc(CSc2cnn(C(C)(C)C)c(=O)c2Cl)cc1,15.7
10,CCOC(=O)c1c(C)[nH]c(C)c1C(=O)CSc1nc2ccccc2[nH]1,13.8
11,COc1cccc(CNC23CC4CC(CC(C4)C2)C3)c1OCc1ccccc1.Cl,3.29
12,Fc1ccccc1CNc1ccc(Cl)cc1,12.8
13,O=C1c2ccccc2C(=O)N1/N=C/c1ccc(O)c(O)c1,13.9
14,Cc1cc(Cl)ccc1C(=O)C1CCCN(C2CCSCC2)C1 (stereo not drawn),-49.3
15,Cc1ccc(-c2nnn(CC(=O)N(c3ccc4c(c3)OCCO4)C(C(=O)NCC3CCCO3)c3ccc(F)cc3)n2)o1 (stereo not drawn),10.9
16,COc1ccc(F)cc1C(=O)C1CCCN(Cc2ccc(O)cc2)C1 (stereo not drawn),-25.1
17,Cc1ccc2nc(-c3ccc4c(c3)OCCO4)cn2c1,15.7
18,CCCOc1ccc(C2=CSC3=NCCN23)cc1.Cl,-0.939
19,O=C(Nc1ccnn1C1CCN(C2CCCC2)CC1)c1ccccc1Cl,6.27
20,Cc1ccccc1C(=O)Nc1ccccc1C(=O)N1CCC(C)CC1,11.7
21,Cc1cccn2c(=O)c3cc(C(=O)NCC4CCCO4)c(=N)n(CCc4ccccc4)c3nc12 (stereo not drawn),-84.4
22,COc1ccc(CCNc2c3ccccc3nc3ccccc23)cc1OC.Cl,-59.8

row,SMILES,"hERG current change (%, negative = inhibition) at 1uM [%]"
1,COc1cccc(/C=C/C(=O)Nc2ccc3c(c2)OCCO3)c1OC,15.5
2,Cc1ccc(-c2noc(CN3CCCCC3)n2)cc1,31.5
3,OCCOc1cccc(CN2CCC(CO)(CCOc3ccccc3)CC2)c1,-2.72
4,N#Cc1cccc(Nc2c3c(nc4ccccc24)CCC3)c1,-18
5,C/C(=N\NC(=O)c1ccccc1[N+](=O)[O-])c1ccc(Br)s1,14.7
6,COCCCn1c(C(=O)Nc2ccc3c(c2)OCO3)cc2c(=O)n3ccccc3nc21,13.5
7,CC(=O)Nc1cccc(C(=O)OCc2ccc([N+](=O)[O-])cc2)c1,-13.5
8,CCCn1c(=NC(=O)c2ccco2)c(C(=O)OCC)cc2c(=O)n3ccccc3nc21,-6.68
9,O=C(COC(=O)CCS(=O)(=O)c1ccccc1)Nc1ccccc1,0.18
10,COc1ccc(C(=O)NCCN2CCN(C(=O)c3ccc(OC)cc3)CC2)cc1,-22.1
11,O=C(COc1ccc(-n2cnnn2)cc1)NCCc1ccc(F)cc1,-5.74
12,Cc1ccc(OCC(O)Cn2c3ccccc3c3ccccc32)cc1 (stereo not drawn),16.8
13,CCn1cc(C2=NC(CCSC)CO2)c2ccccc21 (stereo not drawn),12
14,CCN(C(=O)CSc1nc2cc(Cl)ccc2c(=O)n1CC(C)C)C1CCS(=O)(=O)C1 (stereo not drawn),10.7
15,CCCNC(=O)CS(=O)(=O)Cc1nc(-c2cccc(OC)c2)oc1C,-284
16,C=CCn1c(SCC(=O)N2CCN(c3ccc(F)cc3)CC2)nnc1-c1cccs1,-52.4
17,CCCn1c(SCC(=O)Nc2cccc(F)c2)nc(O)cc1=O,9.12
18,N=c1c(C(=O)NCC2CCCO2)cc2c(=O)n3ccccc3nc2n1Cc1cccnc1 (stereo not drawn),-34.7
19,Cc1ccc(S(=O)(=O)N2CCOC2CNC(=O)C(=O)NCCCc2ccccc2)cc1 (stereo not drawn),5.36
20,CC(=O)N1CCN(CC(=O)Nc2ccccc2Sc2ccccc2)CC1,-29.8
21,CCOc1ccc(CN2CCN(Cc3cccc4c3OCO4)CC2CCO)cc1 (stereo not drawn),-64.9
22,COc1ccc(/C=C(\NC(=O)c2ccc(Cl)cc2)C(=O)NCCCn2ccnc2)cc1OC,9.45

row,SMILES,"hERG current change (%, negative = inhibition) at 1uM [%]"
1,Cc1ccc(CNC(=O)[C@H](C)NC(=O)C2CCN(C(=O)[C@@H](N)CC(C)C)CC2)cc1,6.77
2,Cl.O.O=C(c1ccc(F)cc1)C1CCN(CCn2c(=S)[nH]c3ccccc3c2=O)CC1,-77.7
3,CSCCC1NC(=O)N(CC(=O)Nc2cc(C)on2)C1=O (stereo not drawn),9.03
4,COc1ccc(CCN(C)CC(O)COC(c2ccc(F)cc2)c2ccc(F)cc2)cc1OC (stereo not drawn),-79.9
5,CCn1c(CC(=O)Nc2ccccc2)nnc1SCC(=O)NC1CCCC1,5.86
6,CCN(CC)CCCN=Cc1c(O)n(Cc2ccccc2)c(=O)c2ccccc12,-77.3
7,O=C(c1cc(COc2ccc3ncccc3c2)on1)N1CCCC1,13.5
8,CC1(C)CC(=O)C(C(c2cccnc2)C2C(=O)CC(C)(C)CC2=O)C(=O)C1,2.02
9,COc1ccc(CCNC(=O)Cc2cccs2)cc1,16.8
10,O=C(Nc1ccccc1)N(CCCN1CCOCC1)Cc1cccs1,-29.2
11,COc1ccc(C2C(C(=O)NCc3ccccc3)=C(C)Nc3ncnn32)cc1OC (stereo not drawn),13.9
12,CCC(C)[C@H](NC(=O)C1CC(=O)N(c2ccc3c(c2)OCO3)C1)C(=O)NC1CCCCC1 (stereo partly drawn),29.5
13,O=C(Nc1ccccc1C(=O)N1CCCC1)c1ccc(Cl)cc1Cl,10.3
14,CC1CCN(CCCn2c(SCC(=O)Nc3ccccc3Cl)nc3ccccc3c2=O)CC1,-34.1
15,COc1cc(CN2CCC(Cc3ccccc3)CC2)cc(OC)c1OC.O=C(O)C(=O)O,-12
16,C#CCNC(=O)C1CCN(c2cc(C)nc(-c3ccccc3)n2)CC1,-8.78
17,CC1C(=O)CC(c2ccc([N+](=O)[O-])cc2)NC1c1ccc([N+](=O)[O-])cc1.Cl (stereo not drawn),-51
18,O=C(CSc1nc2c(sc3ccccc32)c(=O)n1CCCN1CCOCC1)NCC1CCCO1 (stereo not drawn),2.38
19,O=C(CSc1nc2ccccc2c(=O)n1Cc1ccco1)N1CCN(c2ccccc2)CC1,-83.6
20,COc1ccc(C2CC(C(F)(F)F)n3nc(C(=O)N(C)Cc4cn(C)nc4C)c(Cl)c3N2)cc1 (stereo not drawn),-3.33
21,Cc1cc(N2C(=O)C(O)=C(C(=O)c3cc4ccccc4o3)C2c2ccc(Cl)cc2)no1 (stereo not drawn),1.55
22,CC(C)CCN(C(=O)Nc1ccc(Cl)cc1)C1CCN(C(C)C)CC1,-57.6

# Reference: publication PMC4336329 (PLoS ONE, 2015)
